Wee1 degr inh – human Wee1 degradation inhibition, primary screen | P30291 | 1.2% of 220,000 active | reporter increase, % at 5 µM | HeLa Luc-Wee1K328M stability, luciferase luminescence; 100% = proteasome inhibitor MG132 effect;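 active means activation above the mean of all tested compounds plus 3 SD, set per screening run, cut at about 8.8% in these data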;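 further: cells exposed to compound for 20 h before luminescence read; 0% = DMSO alone and 100% = MG132 at 30 µM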
Target sequence (P30291 whole entry K328M): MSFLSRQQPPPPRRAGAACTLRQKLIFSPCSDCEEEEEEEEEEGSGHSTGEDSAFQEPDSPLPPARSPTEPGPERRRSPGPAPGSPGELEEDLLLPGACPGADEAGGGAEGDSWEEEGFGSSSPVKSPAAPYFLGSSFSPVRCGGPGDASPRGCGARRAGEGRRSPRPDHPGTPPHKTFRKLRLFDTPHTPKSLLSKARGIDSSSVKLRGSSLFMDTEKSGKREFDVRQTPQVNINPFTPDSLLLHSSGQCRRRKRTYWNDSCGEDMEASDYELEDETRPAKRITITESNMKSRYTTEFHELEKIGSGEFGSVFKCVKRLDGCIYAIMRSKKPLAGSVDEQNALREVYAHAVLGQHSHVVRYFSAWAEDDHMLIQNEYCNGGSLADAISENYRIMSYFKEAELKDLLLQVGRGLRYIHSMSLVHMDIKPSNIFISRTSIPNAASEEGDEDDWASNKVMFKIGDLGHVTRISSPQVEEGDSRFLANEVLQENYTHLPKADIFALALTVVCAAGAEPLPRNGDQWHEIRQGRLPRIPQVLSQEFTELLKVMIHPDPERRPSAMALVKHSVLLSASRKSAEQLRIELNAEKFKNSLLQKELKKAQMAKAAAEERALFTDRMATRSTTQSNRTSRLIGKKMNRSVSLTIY
KLF5 inh – kruppel-like factor 5 inhibition | DLD-1 KLF5 promoter-luciferase reporter, luminescence | AID 1700 | 0.23% of 290,000 active | inhibition, % at 5 µM;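 active means inhibition above a per-plate limit of that plate's mean compound inhibition plus 3 SD, cut at about 60% in these data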;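 further: 0% = DMSO wells and 100% = LY294002 at 200 µM; higher means less KLF5 promoter-driven luciferase light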
HIF activator – HIF pathway transcriptional activation; activation, % at 7.5 µM (by protocol); U2OS HRE-luciferase reporter, luminescence; normalized: DMSO 0%, desferrioxamine 100%; 0.32% of 300,000 active;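 active means mean activation of at least 10% of the iron chelator positive control signal, with at least half of replicates also reaching 10%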
aSyn UTR inh – MLPCN primary screen, SNCA 5' untranslated region | AID 1813 | inhibition, % (tested at 7.5 µM) | alpha-synuclein 5'UTR reporter, inhibitor activity | 0.82% of 300,000 active; in the data active means inhibition above about 60%;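 further: H4 neuroglioblastoma cells stably carrying SNCA 5'UTR luciferase fusion; 0% = DMSO wells and 100% = positive control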
Platelet DG rel – modulates dense granule release in human platelets. 0.22% of 300,000 active. human platelet-rich plasma, SFLLRN dense granule ATP release, luminescence. inhibition, %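 (compounds screened at 7.5 µM in platelet-rich plasma)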. AID 1663;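 active means mean replicate score, as percent of positive control, at or above 50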
Wee1 stab conf – human Wee1 degradation inhibition, confirmation; shares compounds with Wee1 degr inh; HeLa Luc-Wee1K328M degradation, luminescence; vehicle 0%, proteasome-blocked wells 100%; activation, % at 5 µM; 4% of 1,100 active; in the data active means activation above about 8.9%
Numbers without * were called inactive. Only some compounds are listed: those with a hit (about 2.1% of all), similar ones and a draw of the others.

Screening O=C(Nc1ccc(Cl)cc1)NC1CCCCC1 returned Wee1 degr inh 11*, KLF5 inh -63, HIF activator 3, aSyn UTR inh -175 and Wee1 stab conf 6.
Fc1ccc(Nc2ncnc3sc4c(c23)CCC4)cc1F was read as Wee1 degr inh 1, KLF5 inh -17, HIF activator 1, aSyn UTR inh 26 and Platelet DG rel -2.
Screening CCOc1ccc(Nc2cc3n(c(=O)n2)CCc2cc(OC)c(OC)cc2-3)cc1 returned KLF5 inh -16, HIF activator 0, aSyn UTR inh 35 and Platelet DG rel 9.
Screening Cc1ccc2[nH]c(C(=O)NN=C3CCCCC3)c(-c3ccccc3)c2c1 returned Wee1 degr inh 16*, KLF5 inh -4, HIF activator 0, aSyn UTR inh 3, Platelet DG rel 7 and Wee1 stab conf 4.
For CCOC(=O)C(Cc1ccccc1)NC(=O)Cn1nnc(-c2ccc(SC)cc2)n1 (centres undefined) the results were Wee1 degr inh 13*, KLF5 inh -1, HIF activator 0, aSyn UTR inh -6, Platelet DG rel 10 and Wee1 stab conf 4.
Screening CCCOc1ccccc1C(=O)N(Cc1cccc(Br)c1)C1CCS(=O)(=O)C1 (centres undefined) returned KLF5 inh -42, HIF activator 0, aSyn UTR inh 8 and Platelet DG rel 1.
Screening CC(C(=O)c1c[nH]c(C(=O)N=CN(C)C)c1)c1ncc(C(F)(F)F)cc1Cl (centres undefined) returned Wee1 degr inh 14*, KLF5 inh -18, HIF activator 0, aSyn UTR inh 18, Platelet DG rel 2 and Wee1 stab conf 2.
`CC(C)C(=O)Nc1ccc(N2CCCC2)c(Cl)c1` gave Wee1 degr inh -2, KLF5 inh -45, HIF activator 1, aSyn UTR inh -57 and Platelet DG rel 0.
Screening CCOC(=O)c1sc(N2C(=O)C(O)=C(C(=O)c3ccc(C)o3)C2c2cccc([N+](=O)[O-])c2)nc1C (centres undefined) returned KLF5 inh -9, HIF activator 0, aSyn UTR inh 6 and Platelet DG rel 51*.
`Cc1ccnc(NC(=O)c2ccc(Cl)c(NC(=O)c3ccccc3C)c2)c1` gave KLF5 inh -26, HIF activator 0, aSyn UTR inh -9 and Platelet DG rel -5.
Screening Cc1ccccc1-n1c(C)nnc1SCC(=O)N(C)C1CCS(=O)(=O)C1 (centres undefined) returned Wee1 degr inh 2, KLF5 inh -37, HIF activator -1, aSyn UTR inh -28 and Platelet DG rel -1.
CCOC(=O)C1=C(COC(=O)/C=C/c2ccc(OC)cc2OC)NC(=O)NC1C (centres undefined) was read as HIF activator -1, aSyn UTR inh 22 and Platelet DG rel 5.
`CC1(C)Nc2ccccc2C(=O)N1NS(=O)(=O)c1ccccc1` gave Wee1 degr inh 11*, KLF5 inh 5, HIF activator 0, aSyn UTR inh 10, Platelet DG rel -1 and Wee1 stab conf 5.
`CCC(=O)N1CC2(c3ccccc3)CN(C(=O)CC)CC(c3ccccc3)(C1)C2=O` gave Wee1 degr inh 12*, KLF5 inh -9, HIF activator 0, aSyn UTR inh -1, Platelet DG rel -3 and Wee1 stab conf 0.
`CC[C@@H]1[C@H]2CCCC(=O)N3CC[C@@H](C[C@@H]1OC(=O)Nc1ccccc1)[C@@H]23` gave KLF5 inh -4, HIF activator 0, aSyn UTR inh 16 and Platelet DG rel -5.
For Cc1cc(C)c(S(=O)(=O)N2CCN(C(=O)C(C)Cn3cncn3)CC2)c(C)c1 (centres undefined) the results were KLF5 inh 6, HIF activator -1, aSyn UTR inh 7 and Platelet DG rel 3.
`CCCC(=O)NCCCCNC(=O)CCC` gave Wee1 degr inh 2, KLF5 inh -28, HIF activator 0, aSyn UTR inh 13 and Platelet DG rel -1.
Screening CN(C)c1ccc(-c2nn3c(-c4cccnc4)nnc3s2)cc1 returned HIF activator 0, aSyn UTR inh -9 and Platelet DG rel -45.
For CCN1CCN(C(=O)C2CC(=O)N(c3ccc(Cl)cc3)C2)CC1 (centres undefined) the results were KLF5 inh 13, HIF activator 0, aSyn UTR inh -3 and Platelet DG rel -1.
Cc1ccc(OCCC(=O)OCC(=O)Nc2ccc3c(c2)OCCO3)cc1 was read as HIF activator 1, aSyn UTR inh 4 and Platelet DG rel 6.
O=C1C2=C(C(c3ccccc3)=NCCN2)C(c2cccc([N+](=O)[O-])c2)N1c1ccccc1 (centres undefined) was read as Wee1 degr inh -2, KLF5 inh -4, HIF activator 0, aSyn UTR inh -3 and Platelet DG rel -7.
Screening Cc1cc(NC(=O)CSC2=NS(=O)(=O)c3ccccc3N2)no1 returned HIF activator 0, aSyn UTR inh -6 and Platelet DG rel -1.
Screening O=C(Nc1ccc([N+](=O)[O-])cc1)c1ccc(S(=O)(=O)N2CCCC2)cc1 returned KLF5 inh -15, HIF activator 0, aSyn UTR inh 12 and Platelet DG rel 0.
For COc1cccc(/C=N/NC(=O)c2cc3c(OC)c(OC)ccc3[nH]2)c1OC the results were Wee1 degr inh 12*, KLF5 inh 33, HIF activator 1, aSyn UTR inh 27, Platelet DG rel 0 and Wee1 stab conf 10*.
For O=C1C=CC(O)(c2cc(=O)c3c(O)cc(O)cc3o2)C=C1 the results were Wee1 degr inh 41*, KLF5 inh 37, HIF activator -3, aSyn UTR inh 26, Platelet DG rel -1 and Wee1 stab conf 69*.
COc1ccc(CNC(=O)c2csc(Cc3ccc(OC)cc3)n2)cc1 was read as Wee1 degr inh -1, KLF5 inh 6, HIF activator 0, aSyn UTR inh -30 and Platelet DG rel 3.
`C#CCOc1ccc(/C=N/NC(=O)c2cccnc2)cc1OCC` gave Wee1 degr inh -3, KLF5 inh 7, HIF activator 0, aSyn UTR inh 9 and Platelet DG rel 3.
`O=C(O)c1ccc2c(c1)C(=O)N(c1ccc(OCc3ccccc3)cc1)C2=O` gave KLF5 inh 6, HIF activator -1, aSyn UTR inh 0 and Platelet DG rel -6.
Screening CC(C)c1ccc2[nH]c(O)c(N=NC(=O)c3cccc(S(=O)(=O)Nc4ccccc4Cl)c3)c2c1 returned Wee1 degr inh 20*, KLF5 inh -34, HIF activator 0, aSyn UTR inh -20, Platelet DG rel 2 and Wee1 stab conf 0.
O=C(/C=C\Nc1ccc(Br)cc1)c1cccnc1 was read as Wee1 degr inh 11*, KLF5 inh -5, HIF activator 2, aSyn UTR inh -69, Platelet DG rel 2 and Wee1 stab conf 0.

Screening data deposited in PubChem BioAssay by several laboratories.
